From PubChem BioAssay (NCATS)
Inconclusive results are not listed. Entries that show only a call come without a potency. Unmarked numbers belong to inactive results. Calls of active or inactive are those of the source. The call rests on the fitted dose curve; in most records, active means well fitted inhibition curve with a large enough effect; inconclusive means small, poorly fitted or top-dose-only effect; inactive means flat fitted curve, though single readings scatter.

Assays:
[1] = target: Glutathione peroxidase 1 (Homo sapiens) (UniProt P07203); experiment: Primary qHTS Assay for Inhibitors of Recombinant Selenoprotein Glutathione Peroxidase 1 (GPX1) (AID 1845191)
Chain of Glutathione peroxidase 1 (Homo sapiens) (P07203 whole entry, looked up): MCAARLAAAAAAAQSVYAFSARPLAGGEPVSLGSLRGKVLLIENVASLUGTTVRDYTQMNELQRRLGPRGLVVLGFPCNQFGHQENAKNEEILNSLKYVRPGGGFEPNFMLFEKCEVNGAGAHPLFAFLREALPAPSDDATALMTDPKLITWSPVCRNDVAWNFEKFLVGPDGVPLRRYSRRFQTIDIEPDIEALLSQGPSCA
Summary of the method: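 Recombinant GPX1 (10 nM final) was preincubated with compound for 30 min at room temperature, then reacted with 1 mM GSH, 0.5 mM CHP, 0.5 mM NADPH and 100 nM glutathione reductase; NADPH fluorescence (340/450 nm) was read at 0 and 15 min.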

[2] = target: Phospholipid hydroperoxide glutathione peroxidase GPX4 (Homo sapiens) (UniProt P36969); experiment: Primary qHTS Assay for Inhibitors of Recombinant Selenoprotein Glutathione Peroxidase 4 (GPX4) (AID 1845192); on activity change, negative = inhibition: series mostly up to about 50 µM
Chain of Phospholipid hydroperoxide glutathione peroxidase GPX4 (Homo sapiens) (P36969 whole entry, looked up): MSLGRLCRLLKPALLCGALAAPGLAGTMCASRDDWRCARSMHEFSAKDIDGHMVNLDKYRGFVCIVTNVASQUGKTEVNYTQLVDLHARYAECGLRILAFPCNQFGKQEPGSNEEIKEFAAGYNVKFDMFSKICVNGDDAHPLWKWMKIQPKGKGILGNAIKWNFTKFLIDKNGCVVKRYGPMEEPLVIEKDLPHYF
Summary of the method: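 GR-coupled readout: 100 nM GR, 1 mM GSH, 0.5 mM NADPH; NADPH fluorescence (ex 340/em 450 nm) read at t=0 and after 15 min RT. GPX4 200 nM, preincubated 30 min with compound; substrate 0.5 mM CHP.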
Further: nearly all actives have a fitted effect of over 65% in size.
Potency means the concentration at half of the fitted maximal effect.

CCCCC(CC)CCC(CC(C)C)OS(=O)(=O)O (centres undefined)
Potency [1]: inactive
Potency [2]: 10 µM (active)

C/C=C/C=C/C(=O)O
Potency [1]: inactive
Potency [2]: inactive

CO[C@@]1(NC(=O)C2SC(=C(C(N)=O)C(=O)O)S2)C(=O)N2C(C(=O)O)=C(CSc3nnnn3C)CS[C@@H]21 (some centres undefined)
Potency [1]: 10.1 µM (active)
Potency [2]: 17.8 µM (active)

CC(C)(C)NCC(O)CSc1nc(-c2ccc(C(N)=O)s2)cs1 (centres undefined)
Potency [1]: 22.7 µM (active)
Potency [2]: 12.6 µM (active)

O=C(OCc1ccccc1)c1cccnc1
Potency [1]: inactive
Potency [2]: inactive

OC[C@@H](O)C(O)[C@H](O)CO
Potency [1]: inactive
Potency [2]: inactive

NC[C@H]1O[C@H](O[C@H]2[C@H](O)[C@@H](O[C@H]3O[C@H](CO)[C@@H](O)[C@H](N)[C@H]3O)[C@H](N)C[C@@H]2N)[C@H](N)C[C@@H]1O
Potency [1]: inactive
Potency [2]: inactive

Cc1cc(-c2ccc(N=Nc3ccc4c(S(=O)(=O)O)cc(S(=O)(=O)O)c(N)c4c3O)c(C)c2)ccc1N=Nc1ccc2c(S(=O)(=O)O)cc(S(=O)(=O)O)c(N)c2c1O
Potency [1]: inactive
Potency [2]: inactive

CCN1C(=O)NC(c2ccccc2)C1=O (centres undefined)
Potency [1]: inactive
Potency [2]: inactive

C[C@H](NCCc1ccc(O)cc1)[C@H](O)c1ccc(O)cc1
Potency [1]: inactive
Potency [2]: inactive

COc1ccc2c(c1)OC(C)(C)C(c1ccccc1)C2c1ccc(OCCN2CCCC2)cc1 (centres undefined)
Potency [1]: inactive
Potency [2]: inactive

CC1=C(/C=C/C(C)=C/C=C/C(C)=C/C=C/C=C(C)/C=C/C=C(C)/C=C/C2=C(C)C[C@@H](O)CC2(C)C)C(C)(C)C[C@H](O)C1
Potency [1]: inactive
Potency [2]: inactive

C[S+](C)CCC(N)C(=O)O (centres undefined)
Potency [1]: inactive
Potency [2]: inactive

CS(=O)(=O)OCC(O)C(O)COS(C)(=O)=O (centres undefined)
Potency [1]: inactive
Potency [2]: inactive

OCc1ccccc1
Potency [1]: inactive
Potency [2]: inactive

CC(=O)NCCCS(=O)(=O)O
Potency [1]: inactive
Potency [2]: inactive

CCN(CC)CCOC(=O)c1cccnc1
Potency [1]: inactive
Potency [2]: inactive

O=C(O)CCC(=O)c1ccc(-c2ccccc2)cc1
Potency [1]: inactive
Potency [2]: inactive

O=C1[O][Bi][O]c2ccccc21
outcome [1]: inactive [at 0.4 µM]
outcome [2]: inactive [at 0.409 µM]

C=CC1=C(C(=O)O)N2C(=O)[C@@H](NC(=O)/C(=N\O)c3csc(N)n3)[C@H]2SC1 (stereo in doubt)
Potency [1]: 11.4 µM (active)
Potency [2]: inactive

COc1ccc2c(c1)N(C[C@H](C)CN(C)C)c1ccccc1S2
Potency [1]: inactive
Potency [2]: inactive

COC(=O)CCC[N+](C)(C)C
Potency [1]: inactive
Potency [2]: inactive

C[C@H](CCC(=O)O)[C@H]1CC[C@H]2[C@@H]3[C@H](O)C[C@@H]4C[C@H](O)CC[C@]4(C)[C@H]3C[C@H](O)[C@]12C
Potency [1]: inactive
Potency [2]: inactive

CCSc1ccc2c(c1)N(CCCN1CCN(C)CC1)c1ccccc1S2
Potency [1]: inactive
Potency [2]: inactive

OCCCNc1ccccc1
Potency [1]: inactive
Potency [2]: inactive

O=C(NNCS(=O)(=O)O)c1ccncc1
Potency [1]: 5.7 µM (active)
Potency [2]: 3.98 µM (active)

NC(=O)c1ccc[n+]([C@@H]2O[C@H](COP(=O)([O-])OP(=O)(O)OC[C@H]3O[C@@H](n4cnc5c(N)ncnc54)[C@H](O)[C@@H]3O)[C@@H](O)[C@H]2O)c1
Potency [1]: inactive
Potency [2]: inactive

CC(=O)[O][Al][O]C(C)=O
activity, negative = inhibition [1]: -5.17% [at 9.52 µM]
activity change, negative = inhibition [2]: -11.7% [at 9.73 µM]

CCCCC[C@H](O)/C=C/[C@H]1[C@H](O)CC(=O)[C@@H]1CCCCCCC(=O)O
Potency [1]: inactive
Potency [2]: inactive

CCCCCCCCCCCCCCCCCC(=O)OCC(C)O (centres undefined)
Potency [1]: inactive
Potency [2]: inactive

CCCCCc1ccc(C)cc1O
Potency [1]: inactive
Potency [2]: inactive

Cc1ncc(COP(=O)(O)O)c(CN)c1O
Potency [1]: inactive
Potency [2]: inactive

CNC(=O)C[C@@H](N)C(=O)N[C@@H](C(=O)N[C@@H]1C(=O)N2[C@@H]1SC(C)(C)[C@@H]2C(=O)O)c1ccc(O)cc1
Potency [1]: inactive
Potency [2]: inactive

C=CCOc1ccc(CC(=O)O)cc1Cl
Potency [1]: inactive
Potency [2]: inactive

Cc1c(C)c2c(c(C)c1OC(=O)CCC(=O)O)CC[C@@](C)(CCC[C@H](C)CCC[C@H](C)CCCC(C)C)O2
Potency [1]: inactive
Potency [2]: inactive

CC(=O)Nc1c(I)c(C(=O)O)c(I)c(N(C)C(C)=O)c1I
Potency [1]: inactive
Potency [2]: inactive

CC1=CC(=C(c2ccc(N)cc2)c2ccc(N)cc2)C=CC1=N
Potency [1]: inactive
Potency [2]: inactive

CCCCC(=O)O[C@H]1CC[C@H]2[C@@H]3CCc4cc(O)ccc4[C@H]3CC[C@]12C
Potency [1]: inactive
Potency [2]: inactive

CC(C)(C)NCC(O)c1ccc(O)c(CO)n1 (centres undefined)
Potency [1]: inactive
Potency [2]: 12.6 µM (active)

CC(C)Cc1ccc([C@@H](C)C(=O)NS(C)(=O)=O)cc1
Potency [1]: inactive
Potency [2]: inactive

CCCCC(O)c1ccccc1 (centres undefined)
Potency [1]: inactive
Potency [2]: inactive

CC1CCCCN1CCCOC(=O)c1ccccc1 (centres undefined)
Potency [1]: inactive
Potency [2]: inactive

CNCC(O)c1ccc(OC(=O)C(C)(C)C)c(OC(=O)C(C)(C)C)c1 (centres undefined)
Potency [1]: inactive
Potency [2]: inactive

Cc1ccc(S(=O)(=O)O)cc1C
Potency [1]: inactive
Potency [2]: inactive

C[Se]CC[C@H](N)C(=O)O
Potency [1]: inactive
Potency [2]: inactive

Cc1ncc(C[n+]2csc(CCOP(=O)(O)OP(=O)(O)O)c2C)c(N)n1
activity, negative = inhibition [1]: -4.18% [at 0.4 µM]
activity change, negative = inhibition [2]: -9.41% [at 0.409 µM]

CNC(=O)OCc1cccc(COC(=O)NC)n1
Potency [1]: inactive
Potency [2]: inactive
